The record followed here is the OligoGym collection.
Further: reference of the scale not given here.

The target of one test is ZNF219. Briefly: pooled miR-30 sensor sort-seq; sequence = guide strand. The note with it: shRNA.
TGGAGTATCGCTGCAGATCCAG returned a sensor-assay potency score (higher = more potent) of -1.26. For TTGAGGTGATGTGCTGAGCGGA, the sensor-assay potency score (higher = more potent) is -0.983. TATCGCTGCAGATCCAGCTCGC showed a sensor-assay potency score (higher = more potent) of 0.347. The same measure, in the same setting: with TAGTAGCGCGCGCTCTTCCAAC the figure was -1.67; with TACTTGAGCGAGCCGGACTGGG, -1.26; with TTCCGCAGAAAGGACAATCCTT, -0.585.

Sequence TCGCAGATGCACTTTGAGGTGA came in with a sensor-assay potency score (higher = more potent) of -0.383. On to TAGAGTTGAAGCGGAAGCGCTT, for which the sensor-assay potency score (higher = more potent) is -0.695. TTGCCTTTGCAGTAGGGGCAAC yielded a sensor-assay potency score (higher = more potent) of -1.2.

Another test has as its target ZNF233. Described as above. The note with it: shRNA.
Take TATCTCATTTTGATTCTTGTGT: the sensor-assay potency score (higher = more potent) came out at 0.251. TTTGCTGACACCTACTCTGATA gave a sensor-assay potency score (higher = more potent) of -0.77. In the case of TTTACTTGTAAATTGTTCCCAT, the sensor-assay potency score (higher = more potent) amounted to 0.845. Same read-out and setting: in the case of TTAATTTACTTGTAAATTGTTC it was -0.905; in that of TTTAGCAACTTGGACCTCTTGC, 0.0723; in that of TCTTGTGTCCTGAACACCCATC, -0.866. TAATCTTACTTCTTGAAGGGTA: the sensor-assay potency score (higher = more potent) was 0.461. Turning to TTCTTGTGTCCTGAACACCCAT, the sensor-assay potency score (higher = more potent) was -0.736.

For the sequence TATCCTGTCACTTACTTCCCAT, the sensor-assay potency score (higher = more potent) is -0.636. For TATTAGGTCTTGATTACTGGTT, the sensor-assay potency score (higher = more potent) is -0.618.

The sequence ATGTACACAACTTCTCTCCTGG gave a sensor-assay potency score (higher = more potent) of -0.0529. Regarding TTAATCTTACTTCTTGAAGGGT, the sensor-assay potency score (higher = more potent) was -0.195.

The target of the next test is ZNF24. The description is as above. The note with it: shRNA.
TTCACTCTCCAAATCCTCCAGC displayed a sensor-assay potency score (higher = more potent) of -0.297.

For the sequence TTTGTGTGCGTCTCTGGCCTGA, the sensor-assay potency score (higher = more potent) is -0.444. The same measure, in the same setting: in the case of AAAAATTTGAGGAACACCCATA it was -0.922; in that of TAAGTATTGAATCTTCTTCCAC, -0.673.

As for TAGTGCTCCATTTTCAGTCCTA, the sensor-assay potency score (higher = more potent) amounted to 0.194.

As to TTGAGGAACACCCATACTGAGA, the sensor-assay potency score (higher = more potent) was -1.26. Regarding TGGATGATGATCTCGAACCCAA, the sensor-assay potency score (higher = more potent) was -0.874. In turn, TAAAAATTTGAGGAACACCCAT returned a sensor-assay potency score (higher = more potent) of -0.488. The same measure, in the same setting: in the case of TTTCTCTTTCTTTCAAACCTGC it was 0.00433; in that of TCTTCTACTAGTACTTCCCGTT, 0.168.

Take TAATGCTGAAGGAAGCTCCTGC: the sensor-assay potency score (higher = more potent) is 0.616.

Consider TTCTGCATTGTGTCTTCTCTGA, for which the sensor-assay potency score (higher = more potent) stood at 0.000948.

Another test addresses ZNF250. Described as above. The note with it: shRNA.
In turn, TTAACAGAGACTTCTCTTGGGC yielded a sensor-assay potency score (higher = more potent) of -0.0398. On the same count and under the same terms, with TAAGACCTGAACTTCACGGTGG the figure was 0.671. Sequence TTTGTGACACTGAATCGCCAAA came in with a sensor-assay potency score (higher = more potent) of -1.66.

TTTTGTGACACTGAATCGCCAA: the sensor-assay potency score (higher = more potent) was 0.484.

TGTATGTATCTTGTGATGCTGA displayed a sensor-assay potency score (higher = more potent) of -0.256. As for TGTCTTGTTGTGTACAGGCTGT, the sensor-assay potency score (higher = more potent) is -0.552.

Regarding TTATTTTCTTGATCAATCCTCC, the sensor-assay potency score (higher = more potent) came to 0.32.
